Consider 14 compounds from PubChem BioAssay.

The structures appear in SMILES notation. The source made the active and inactive calls.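 The calls were made as follows, unless noted: active = inhibition at or above 50% at 10 µM; inactive = inhibition below 50%.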

Test [1] is described as follows: inhibitors of TNFa-induced NFkB p65 translocation, primary screen, imaging, HUVEC, MLSMR starter and 10KST1 sets (AID 438;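 active = inhibition above 20% together with a positive visual image hit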;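 also: compound added about 3h40 before a 20 min TNFalpha stimulation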;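 as to inhibition: signal is the nuclear over cytoplasmic p65 intensity ratio per well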). The settings on record: HUVEC TNFa-induced p65 nuclear translocation; cell count: measured here: nuclei count (cytotoxicity indicator), at 2.08 µM; inhibition: at 2 µM, stronger effect = higher value, 0% TNFa-plus-vehicle, 100% no-TNFa wells.
Test [2] is described as follows: reduction of polyQ htt aggregates in cells – imaging, exon1htt(103Q)mCFP cells, high-content imaging, primary screen (AID 483;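 active = visual image review flags a hit and inhibition of aggregation exceeds 20%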;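 also: compound exposure lasted 3 days before fixation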;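 as to nuclei count: percent of the per-plate median nuclei count of sample wells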). The settings on record: exon1htt(103Q)mCFP cell line, aggregate imaging, at 2 µM; inhibition of aggregation: stronger effect = higher value; nuclei count: measured here: cell count, toxicity.
Test [3] can be described thus: endothelial E-selectin expression blockers – imaging, HUVEC, immunofluorescence, MLSMR starter and 10KST1 sets, primary screen (AID 487;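 active = visually confirmed hit in the image check and inhibition above 20%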;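 as to inhibition: signal is fraction of cell area covered by stained E-selectin grains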;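 as to nuclei count: 100% = median nuclei count of all wells on the same plate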). The settings on record: HUVEC TNFalpha-induced E-selectin immunofluorescence imaging, at 2 µM; inhibition: stronger effect = higher value; nuclei count: measured here: cell number, toxicity.
Test [4] deals with Voltage-gated potassium channel subunit beta-2 (Rattus norvegicus) (UniProt P62483). Kind of test: inhibitors of rat Kvbeta2 reductase activity – biochemical, NADPH fluorescence, primary screen (AID 622;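 active = fluorescence slope higher than the sample average by over 3 SD, cut at about -0.22 in these data, passing the limit was not always enough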;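 also: slope of raw intensity against log time taken from 70 to 1610 s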). The conditions noted are these: recombinant KvBeta, 4-cyanobenzaldehyde reduction, at 10 µM, stronger effect = higher value.
For test [5] the target is unchanged. Kind of test: enhancers of rat Kvbeta2 NADPH turnover – biochemical, NADPH fluorescence, primary screen (AID 623;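 active = NADPH fluorescence slope more negative than the mean of all samples by about 3 SD, 99.7% confidence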;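 also: fluorescence intensity change per second fitted from 20 to 320 s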). The conditions noted are these: Recombinant KvBeta, NADPH fluorescence decrease slope, 10 min; at 10 µM; stronger effect = lower value.
For test [6], the target named is Alpha-2C adrenergic receptor (Homo sapiens) (UniProt P18825). Kind of test: compounds altering alpha2C-coupled GIRK flux – cell-based, HEK293 alpha2C/GIRK1/2, thallium flux, primary screen (AID 624;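 active = fluorescence slope after compound addition differing from the mean of all screened samples at 99.7% confidence, in either direction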;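 also: slope of fluorescence ratio to pre-addition baseline per second over 15 to 24 s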). The conditions noted are these: thallium flux BTC fluorescence, at 10 µM, actives lie on both sides.
Test [7] is described as follows: blockers of RIG-like receptor reporter activation – cell-based, Sendai virus stimulus, luciferase, 10K MLSCN set, TLR/RLR signaling modifier project, primary screen (AID 602276).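 Also: firefly luciferase from ISG56 promoter only with Renilla not read in this screen; 0% = Sendai virus plus DMSO and 100% = medium plus DMSO without virus.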 The settings on record: HEK293 RL24 IRF3 luciferase reporter, at 10 µM, stronger effect = higher value. On the technique in general: Reporter assays use an easily measured gene product as a stand-in for the process of interest.

Test [8] can be described thus: TLR3 IRF3 reporter activation blockers – cell-based, poly I:C stimulus, luciferase, 10K MLSCN set, primary screen (AID 602277;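 active = inhibition of the reporter signal at or above 50%; inactive = inhibition below 50%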). The conditions noted are these: HEK293-TLR3 RL24 IRF3 luciferase reporter, at 10 µM, stronger effect = higher value.

Chain of Alpha-2C adrenergic receptor (Homo sapiens) (P18825 whole entry, looked up): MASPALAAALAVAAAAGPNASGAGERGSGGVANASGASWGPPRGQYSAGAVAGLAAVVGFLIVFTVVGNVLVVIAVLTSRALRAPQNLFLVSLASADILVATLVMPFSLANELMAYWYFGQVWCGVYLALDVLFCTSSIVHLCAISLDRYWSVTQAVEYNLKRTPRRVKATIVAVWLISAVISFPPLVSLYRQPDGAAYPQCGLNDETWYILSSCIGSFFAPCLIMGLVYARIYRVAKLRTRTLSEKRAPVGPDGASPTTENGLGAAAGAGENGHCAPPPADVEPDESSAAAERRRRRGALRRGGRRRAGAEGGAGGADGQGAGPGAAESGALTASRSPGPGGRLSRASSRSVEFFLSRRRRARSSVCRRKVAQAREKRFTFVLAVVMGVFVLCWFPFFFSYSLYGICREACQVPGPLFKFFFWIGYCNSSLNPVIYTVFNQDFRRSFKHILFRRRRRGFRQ
Chain of Voltage-gated potassium channel subunit beta-2 (Rattus norvegicus) (P62483 whole entry, looked up): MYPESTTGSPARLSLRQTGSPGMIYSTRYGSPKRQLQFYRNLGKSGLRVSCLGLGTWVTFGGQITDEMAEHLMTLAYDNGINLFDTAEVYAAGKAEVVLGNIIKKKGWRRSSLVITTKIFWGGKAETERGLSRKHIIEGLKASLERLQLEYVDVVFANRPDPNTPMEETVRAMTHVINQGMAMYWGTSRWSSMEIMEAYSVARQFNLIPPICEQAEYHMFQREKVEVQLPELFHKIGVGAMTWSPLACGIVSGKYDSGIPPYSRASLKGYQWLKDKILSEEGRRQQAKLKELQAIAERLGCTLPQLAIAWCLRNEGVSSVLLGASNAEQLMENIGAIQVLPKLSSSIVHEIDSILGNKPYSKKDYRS

For the compound `COc1ccc(Cn2nnnc2C(c2ccccn2)N2CCN(c3cc(Cl)ccc3C)CC2)cc1` (centres undefined), the cell count in test [1] amounted to 669. For the same compound, the inhibition (usually the change of the read-out against control, counted positive when it falls) is -8% (inactive) in test [1], -18.4% (inactive) in test [3], 21.3% (inactive) in test [7] and 37.4% (inactive) in test [8]. For the same compound, in test [2], the inhibition of aggregation is 2.5% (inactive). In addition, the nuclei count in test [2] worked out at 112%; in test [3], 104%. Besides, the fluorescence slope in test [4] is -0.217 (inactive). In addition, in test [5], the NADPH fluorescence slope was -1.3e-05 (inactive). Moreover, in test [6], the slope is 0.00703 (inactive).

On to `Cc1ccc(C)c(S(=O)(=O)C(C#N)c2nc3ccccc3nc2N2CC(C)OC(C)C2)c1` (centres undefined), for which the cell count in test [1] amounted to 358. Also, the inhibition is -4.1% (inactive) in test [1], -84.3% (inactive) in test [3], 32.7% (inactive) in test [7] and 2.87% (inactive) in test [8]. Moreover, the inhibition of aggregation in test [2] was -3.8% (inactive). Besides, the nuclei count in test [2] was 103%; in test [3], 125%. Further, the fluorescence slope in test [4] is -0.494 (inactive). Besides, the NADPH fluorescence slope in test [5] was -1.6e-06 (inactive). Also, the slope in test [6] is 0.00382 (inactive).

For the compound `COc1ccc(NC(=O)CCS(=O)(=O)c2ccc(OC)cc2)cc1`, in test [1], the cell count stood at 401. Besides, the inhibition in test [1] was -2.5% (inactive); in test [3], -24% (inactive); in test [7], -3.69% (inactive); in test [8], -1.71% (inactive). Moreover, the inhibition of aggregation in test [2] was 20.3% (inactive). Further, the nuclei count in test [2] stood at 84.3%; in test [3], 101%. The fluorescence slope in test [4] was -0.539 (inactive). Further, in test [5], the NADPH fluorescence slope was -8.1e-06 (inactive). Besides, in test [6], the slope is 0.00539 (inactive).

Take `Cc1nc(NC(=O)c2ccccc2)sc1-c1csc(NCc2ccco2)n1`: the cell count in test [1] came out at 301. In addition, the inhibition in test [1] was -2.4% (inactive); in test [3] it was -13% (inactive); in test [7], 5.26% (inactive); in test [8], -13.8% (inactive). For the same compound, the inhibition of aggregation in test [2] was 0% (inactive). Further, the nuclei count stood at 121% in test [2] and 113% in test [3]. The fluorescence slope in test [4] is -0.185 (inactive). In addition, the NADPH fluorescence slope in test [5] is -1.9e-05 (inactive). Besides, the slope in test [6] was 0.0038 (inactive).

Consider `CCc1[nH]nc2c1C1(CCN(C(=O)OCc3ccccc3)CC1)C(C#N)=C(N)O2`, for which the cell count in test [1] turned out to be 823. The inhibition in test [1] was 0.6% (inactive); in test [3], -28.9% (inactive); in test [7], 17.6% (inactive); in test [8], 13.6% (inactive). Also, the inhibition of aggregation in test [2] was 12.7% (inactive). Also, the nuclei count was found to be 114% in test [2] and 124% in test [3]. The fluorescence slope in test [4] was -0.494 (inactive). The NADPH fluorescence slope in test [5] is -4.5e-05 (inactive). In test [6], the slope is 0.00458 (inactive).

For the compound `CCOC(=O)C(NC(C)=O)(Nc1ccc(S(=O)(=O)Nc2nccs2)cc1)C(F)(F)F` (centres undefined), the cell count in test [1] was 523. Also, the inhibition in test [1] was -1% (inactive); in test [3], 4.2% (inactive); in test [7], 14.8% (inactive); in test [8], 30.2% (inactive). The inhibition of aggregation in test [2] was 27% (inactive). Also, the values for the nuclei count in test [2] and in test [3] were 93.8% and 95.9%, respectively. For the same compound, the fluorescence slope in test [4] was -0.645 (inactive). In test [5], the NADPH fluorescence slope is 1.5e-06 (inactive). Also, the slope in test [6] was 0.00657 (inactive).

As for `O=C1CC(c2ccccc2)n2nc(NC(=O)c3ccccn3)nc2N1` (centres undefined), in test [1], the cell count was determined as 565. In addition, the inhibition is 3.3% (inactive) in test [1], 16.2% (inactive) in test [3], 9.98% (inactive) in test [7] and 27.1% (inactive) in test [8]. Further, the inhibition of aggregation in test [2] is -11.8% (inactive). Further, the nuclei count in test [2] was determined as 108%; in test [3], 106%. The fluorescence slope in test [4] was -0.605 (inactive). Moreover, the NADPH fluorescence slope in test [5] is -3.9e-05 (inactive). Moreover, the slope in test [6] is 0.00587 (inactive).

For `O=C(Nc1cccc(O)c1)c1ccccc1`, in test [1], the cell count was 474. Also, the inhibition in test [1] is 18.5% (inactive); in test [3], -32.9% (inactive); in test [7], -19.1% (inactive); in test [8], -29.4% (inactive). Moreover, in test [2], the inhibition of aggregation was 6% (inactive). The nuclei count in test [2] was determined as 98.6%; in test [3], 102%. In test [4], the fluorescence slope is -0.521 (inactive). Moreover, the NADPH fluorescence slope in test [5] is 5e-06 (inactive). Also, in test [6], the slope is 0.00606 (inactive).

For the compound `CCS(=O)(=O)N1CCC(C(=O)NC2CCCCCCC2)CC1`, the cell count in test [1] was 649. The inhibition is -9.4% (inactive) in test [1], -113% (inactive) in test [3], -13% (inactive) in test [7] and -6.47% (inactive) in test [8]. Besides, the inhibition of aggregation in test [2] is -9.5% (inactive). The nuclei count in test [2] came to 104%; in test [3], 128%. In addition, in test [4], the fluorescence slope was -0.378 (inactive). Further, the NADPH fluorescence slope in test [5] is 1.4e-05 (inactive). In test [6], the slope is 0.00549 (inactive).

Regarding `Cc1cc(C)n(-c2nc(C)nc3sc4c(c23)CCC(C)C4)n1` (centres undefined), the cell count in test [1] is 564. Also, the inhibition in test [1] is -8.4% (inactive); in test [3], -88% (inactive); in test [7] it was -1.01% (inactive); in test [8], 32.1% (inactive). Also, in test [2], the inhibition of aggregation is -2% (inactive). Besides, the nuclei count is 93.8% in test [2] and 121% in test [3]. Besides, the fluorescence slope in test [4] was -0.465 (inactive). Besides, the NADPH fluorescence slope in test [5] was 5.5e-06 (inactive). Further, in test [6], the slope is 0.00248 (inactive).

As to `COc1ccc(CNC(=O)c2cnc3n(c2=O)CCS3)cc1`, the cell count in test [1] came out at 591. Further, the inhibition is -6.4% (inactive) in test [1], 15.6% (inactive) in test [3], 10.9% (inactive) in test [7] and 29.1% (inactive) in test [8]. Further, in test [2], the inhibition of aggregation was 15.6% (inactive). Moreover, the nuclei count in test [2] was 97.2%; in test [3] it was 95.7%. In addition, in test [4], the fluorescence slope is -0.369 (inactive). The NADPH fluorescence slope in test [5] was 4e-05 (inactive). Also, in test [6], the slope is 0.00542 (inactive).

Consider `COc1cccc(C(=O)NC2=NCCS2)c1`, for which the cell count in test [1] is 400. The inhibition in test [1] is -13.2% (inactive); in test [3], -56.9% (inactive); in test [7], -13.2% (inactive); in test [8], -61.5% (inactive). In addition, the inhibition of aggregation in test [2] is 29.5% (inactive). For the same compound, the figures for the nuclei count in test [2] and in test [3] were 71.6% and 131%, respectively. In test [4], the fluorescence slope was -0.496 (inactive). Moreover, the NADPH fluorescence slope in test [5] was -3.2e-05 (inactive). For the same compound, the slope in test [6] was 0.00469 (inactive).

For `O=C(NCc1ccccn1)c1cccs1`, the cell count in test [1] came out at 254. Further, the inhibition in test [1] was 12.5% (inactive); in test [3], -1.8% (inactive); in test [7] it was -4.29% (inactive); in test [8], 5.52% (inactive). Besides, the inhibition of aggregation in test [2] was 2.9% (inactive). Also, the nuclei count in test [2] is 91.4%; in test [3] it was 95.7%. Also, the fluorescence slope in test [4] is -0.479 (inactive). In test [5], the NADPH fluorescence slope was -5.3e-05 (inactive). Also, the slope in test [6] is 0.00519 (inactive).

Turning to `Cc1cn2c(-c3ccc(Cl)cc3)nnc2s1`, the cell count in test [1] was 752. In addition, the inhibition was -1.6% (inactive) in test [1], -81% (inactive) in test [3], 6.2% (inactive) in test [7] and 12.3% (inactive) in test [8]. Also, the inhibition of aggregation in test [2] was 17.6% (inactive). In addition, the nuclei count in test [2] came to 98%; in test [3] it was 109%. Further, the fluorescence slope in test [4] is -0.563 (inactive). Moreover, the NADPH fluorescence slope in test [5] was -4.1e-05 (inactive). In addition, the slope in test [6] was 0.00702 (inactive).
